Reference: ChEMBL document CHEMBL4513216, “Probing the Open Global Health Chemical Diversity Library for Multistage-Active Starting Points for Next-Generation Antimalarials” (ACS Infect Dis, 2020)
Screen size: about 65,000 compounds; about 2,100 (3.2%) showed an effect of 50% or more. The median lay at about -52%. Only a selection was taken, and strong results are over-represented in it overall.

system: Plasmodium falciparum; experiment: Screen against P. falciparum Asexual Blood Stage (ABS), at 5uM; assay type: functional, Dd2; conditions: tested at 5 uM

Structure (SMILES) | INHIBITION [%]
Cc1nnc(Nc2cccc(C3CCN(Cc4ncc[nH]4)CC3)n2)s1 | 31.6
C/C=C(\C)CN1C[C@H](c2cccc(OC)c2)[C@@H](N)C1 | 65.6
CN(Cc1ccco1)C[C@H]1OC[C@@H]2CCN(Cc3nccs3)C[C@@H]21 | 11.4
CN1CCN(C(=O)[C@H]2C[C@@H]3CCN(c4ncc(F)cn4)C[C@@H]3O2)CC1 | -116
O=C(c1ccc(COc2ccc(Cl)cc2)o1)N1N=CCC1(O)C(F)(F)F (stereo not drawn) | -121
COCC1CN(Cc2ccccn2)Cc2nn(C)cc21 (stereo not drawn) | -9.17
O=C(NCCN1CCCCC1)c1scnc1Cl | -130
O=C(c1ccc[nH]1)N1CCn2cc(Cn3cccn3)nc2C1 | -68.4
Cc1cccc(C2CCCCCN2Cc2cn(C)nc2C)c1 (stereo not drawn) | 35.4
Cn1ccnc1CCNC(=O)C1CCCN(Cc2cccc(F)c2)C1 (stereo not drawn) | 59.3
Cc1ccc(CN2CCOC3(COCCN(CCN(C)C)C3)C2)o1 (stereo not drawn) | -69.1
Cc1nnc2ccc(N3CCC4(CCOC4)C3)nn12 (stereo not drawn) | -37.2
CC(C)CC(C)NC1CCN(c2ccc(-c3cscn3)cc2)CC1 (stereo not drawn) | -115
Cc1ccoc1C(=O)N1CCCC(c2cc(C(F)(F)F)[nH]n2)C1 (stereo not drawn) | -127
CN1CCOC(CNCc2csc(C3CCCCC3)n2)C1 (stereo not drawn) | 58.6
CN(C)C(=O)CNC(=O)c1ccc2ccc(N(C)CC3CC3)n2c1 | -73.5
CC(C)(C)n1ncc2c1CCCC2NCc1ccc2ncccc2c1 (stereo not drawn) | -1.42
CN(C)CC1CSCCCN1S(=O)(=O)Cc1ccc(C(F)(F)F)cc1 (stereo not drawn) | 10.1
O=C(N1CCCC1)N1CCC[C@]2(C[C@@H](OCc3ccncc3)CO2)C1 | -71.6
O=C1NCC2(CCCN(CCc3ccccc3)C2)Oc2ccccc21 (stereo not drawn) | 51.7
Cc1nn(C)c2c(NC3CCCC3)nc(C3CC3)nc12 | -18.7
CN(C)C(=O)N1CCC(C2C(=O)Nc3ccccc32)CC1 (stereo not drawn) | 60
COCCc1noc(CN2CCc3nn(C(C)C)c(=O)cc3C2)n1 | -60.6
CCc1cccc(N2CCC(NC(=O)c3ccoc3C)CC2)c1 | -16.9
CC1CCN(C(=O)CN2CC(c3nc(C4CC4)no3)C2)CC1 | -20.1
Fc1ccc(N2CCCN(c3ccc(Cn4ccnc4)cn3)CC2)cc1 | 60.2
COCC(=O)N1CCCC(c2cc(C(F)F)n3ncnc3n2)C1 (stereo not drawn) | 10.4

Structure (SMILES) | INHIBITION [%]
Cc1noc(C)c1-c1cccc(CC2CCN(C(=O)c3cscn3)C2)n1 (stereo not drawn) | -100
Cn1cc(CN2CCCC23CCN(c2nc4ccccc4s2)CC3)cn1 | 51.7
Cc1cnc2n(c1=O)C(CC(=O)NCc1ccc(Cl)cc1)CS2 (stereo not drawn) | -30.4
NC(=O)c1ccccc1Oc1cccc(C2CCCNC2)n1 (stereo not drawn) | 55.8
CCOc1ccc(C(=O)Nc2c(C)nc3ccccn3c2=O)cc1 | -144
Cn1cccc1C(=O)N1CCn2cc(CN3CCCC3)nc2C1 | -26.2
CCOc1ccc(N(C)Cc2nc(C)c(C)o2)cc1 | 43.9
CC(C)(C)c1cc(C(=O)NCCN2CCCS2(=O)=O)[nH]n1 | 34.4
CN(C)C(=O)COCc1cncc2c1CCN(Cc1ccccn1)C2 | 25.8
Cc1ccc(OCC(=O)Nc2ccc(S(C)(=O)=O)cc2)cc1C | -89.1
CC(NC(=O)CSCC(N)=O)c1ccc(Oc2ccccc2)cc1 (stereo not drawn) | -25.1
Cn1cc(N2CC3(CCN(C(=O)c4cccn4C)CC3)OCC2=O)cn1 | -94.7
N#Cc1ccc(CNC2CCN(CCc3ccncc3)CC2)cc1 | 56.7
CN(Cc1ccccc1F)C(C(N)=O)c1ccccc1 (stereo not drawn) | -90
Cc1nnc(NC(=O)C(C)n2ncc(Br)c2C)s1 (stereo not drawn) | -120
O=C(NCCn1ccnc1)N1CCCC1c1ccc2c(c1)OCCO2 (stereo not drawn) | 51.2
Cc1cc(CNC(=O)NCC(O)c2cccc(C(F)(F)F)c2)no1 (stereo not drawn) | -34.1
CC(=O)N(c1ccc(C)cc1)c1nc(CN2CCCCC2C)cs1 (stereo not drawn) | 61.8
CC(C)(C)CC(=O)N1CCC(c2nn(CCN)c3nccnc23)C1 (stereo not drawn) | -94.3
COc1ccc(CN(Cc2ccsc2)CC2CCCO2)cn1 (stereo not drawn) | -101
Cc1nc(CN2CCCC2Cn2cncn2)nc2ccccc12 (stereo not drawn) | -14.5
COc1ccc([C@@H]2CN(Cc3cccnc3N)C[C@H]2NC(C)=O)cc1 | -59.7
CCn1cnnc1CNC(=O)NC(C)c1ccccn1 (stereo not drawn) | -68.5
COc1ccc(C(CNC(=O)c2c(C)noc2C)N(C)C)cc1 (stereo not drawn) | -125
CN(Cc1cccc(OCCO)c1)Cc1cccc2ncccc12 | -10.8
CN(Cc1cn2ccccc2c1C#N)C1CCCN(c2cccnn2)C1 (stereo not drawn) | -92.9
